Compounds with a hit are over-represented: about 0.84% of the library has one in this group of screens.
SRC3 TRFRET art = counter-screen for PPARgamma SRC-3 recruitment agonists: TR-FRET artefact | PPARgamma/SRC-3 format; active compounds read high | TR-FRET ratio at 8 µM | hit rate 0.39% among 99,000
SRC2 TRFRET art = TR-FRET artefact, counter-screen to PPARgamma/SRC-2 agonist assay; active compounds read high; TR-FRET ratio at 8 µM; hit rate 0.4% among 200,000; AID 1049
PPARg SRC3 recr = agonists of human PPARgamma SRC-3 coactivator recruitment | biochemical PPARgamma/SRC-3 coactivator recruitment assay | activation, % at 8 µM | hit rate 0.26% among 200,000; in the data active means activation above about 23%
Target sequence (P37231 whole entry, looked up): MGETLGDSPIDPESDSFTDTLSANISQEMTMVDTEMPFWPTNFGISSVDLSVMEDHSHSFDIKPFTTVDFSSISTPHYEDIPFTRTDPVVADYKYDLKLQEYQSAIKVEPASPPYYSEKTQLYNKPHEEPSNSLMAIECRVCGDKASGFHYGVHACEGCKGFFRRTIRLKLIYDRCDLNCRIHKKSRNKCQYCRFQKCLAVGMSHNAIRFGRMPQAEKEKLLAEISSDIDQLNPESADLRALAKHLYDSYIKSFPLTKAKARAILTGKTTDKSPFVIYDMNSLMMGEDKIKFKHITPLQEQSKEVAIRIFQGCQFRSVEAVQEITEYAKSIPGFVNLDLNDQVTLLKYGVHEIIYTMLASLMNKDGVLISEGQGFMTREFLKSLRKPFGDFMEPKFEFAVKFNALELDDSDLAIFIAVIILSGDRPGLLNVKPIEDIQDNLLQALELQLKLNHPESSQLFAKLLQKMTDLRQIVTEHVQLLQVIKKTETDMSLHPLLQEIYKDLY
PPARg SRC1 recr = promotes SRC-1 coactivator recruitment by human PPARgamma | activation, % at 8 µM | P37231 | hit rate 0.41% among 200,000 | PPARgamma-SRC-1 coactivator recruitment biochemical assay; in the data active means activation above about 19%
PPARg SRC2 recr = promotes SRC-2 coactivator recruitment by human PPARgamma. PPARgamma LBD-SRC-2 recruitment, biochemical. AID 1032. P37231. hit rate 0.34% among 200,000. activation, % at 8 µM; in the data active means activation above about 22%
SRC1 TRFRET art = flags TR-FRET format artefacts in PPARgamma SRC-1 recruitment agonist screen | TR-FRET ratio at 8 µM | AID 1051 | TR-FRET detection artefact counter-screen, emission ratio; active compounds read high | hit rate 0.34% among 99,000; in the data active means TR-FRET ratio above about 2300
Large screens that a line does not name were inactive. Unless noted, no stated cut-off is given here; in the data, active means TR-FRET ratio above about 2000; inactive means the rest.

NNC(=O)c1cnn(-c2ccccc2)c1-n1cccc1	SRC2 TRFRET art 2005, PPARg SRC2 recr 30
COC(=O)COc1ccc(/C=N/NC(=O)c2ccc(N(Cc3ccccc3)S(C)(=O)=O)cc2)cc1	none
CCn1cc(/C=C/C(=O)Nc2c(C)nn(Cc3ccccc3C)c2C)cn1	none
Cc1ccc(C(=O)Nc2ccc(N3CCCC3)cc2)cc1	PPARg SRC1 recr 22
O=c1[nH][nH]c2cc(=O)n(-c3ccc(Cl)cc3)nc12	none
Cc1nc2ccc(NC(=O)CCS(=O)(=O)c3ccccc3)cc2s1	none
Cn1nc(-c2ccccc2)c(C(=O)Nc2ccc(C(F)(F)F)cc2)c1Cl	PPARg SRC3 recr 32 (no result: SRC3 TRFRET art, SRC1 TRFRET art)
O=C(CNCc1cccs1)Nc1ccc(N2CCCCCC2)cc1	none
CCOc1ccc2[nH]c(=O)c(C(c3nnnn3C3CCCCC3)N3CCN(CC)CC3)cc2c1 (stereo unspecified)	none (no result: SRC3 TRFRET art, SRC1 TRFRET art)
CS(=O)(=O)Nc1ccc(C(=O)Nc2ccc(S(=O)(=O)N3CCCC3)cc2)cc1	SRC2 TRFRET art 1992
O=C1NC2(CCCCCC2)N=C1c1ccc(Br)cc1	none
Cc1nc2scc(-c3ccc(C(C)C)cc3)c2c(=O)n1N	none
O=C(c1cc(-c2cccs2)nc2ccccc12)N1CCN(S(=O)(=O)c2cccc(F)c2)CC1	SRC2 TRFRET art 2309 (no result: SRC3 TRFRET art, SRC1 TRFRET art)
N#Cc1cc(O)c(-n2nnc3ccccc32)cc1C#N	PPARg SRC2 recr 25.6
O=S(=O)(NCc1cccc(C(F)(F)F)c1)NCc1ccccc1F	none
CCOC(=O)c1sc(=NC(=O)c2ccc(OC(C)C)cc2)n(C)c1C	PPARg SRC1 recr 43
c1coc(-c2nnc3sc(Cc4cccs4)nn23)c1	none (no result: SRC3 TRFRET art, SRC1 TRFRET art)
COCCNC(=O)CSCc1cc(C)cc(C)c1	none
CC(C)c1ccc(OCC(=O)NC(=S)Nc2ccc3c4c(cccc24)CC3)cc1	PPARg SRC1 recr 22 (no result: SRC3 TRFRET art, SRC1 TRFRET art)
CCOc1cc(CNc2ccc(N3CCCC3)cc2)cc(Cl)c1OC	SRC2 TRFRET art 2050
CCOc1ccc(CCNC(=O)CSc2nn(-c3ccc(C)c(Cl)c3)c(=S)s2)cc1OCC	PPARg SRC1 recr 30, SRC1 TRFRET art 2577
COc1ccc(NC(=O)N2CCC(n3cnc4ccccc43)CC2)cc1	none
CCOCCCNCc1ccc(OC)c(OC)c1	SRC2 TRFRET art 2500, PPARg SRC2 recr 34 (no result: SRC3 TRFRET art, SRC1 TRFRET art)
O=C(CSc1ccc2nnc(-c3ccccn3)n2n1)NCc1ccc2c(c1)OCO2	SRC2 TRFRET art 1984, PPARg SRC2 recr 28.1 (no result: SRC3 TRFRET art, SRC1 TRFRET art)
Nc1cc(C(F)(F)F)ccc1-n1cccc1	none
O=C(Nc1ccncc1)c1cncc(Br)c1	none (no result: SRC3 TRFRET art, SRC1 TRFRET art)
Cc1ccc(CNC(=O)Cn2cccc2C(=O)c2ccccc2C)cc1	none
CSCCNC(C)=O	SRC2 TRFRET art 2040, PPARg SRC2 recr 24 (no result: SRC3 TRFRET art, SRC1 TRFRET art)
O=C(CSc1ncnc2c1oc1ccccc12)NCC1CCCO1 (stereo unspecified)	SRC2 TRFRET art 3902, PPARg SRC3 recr 131, PPARg SRC1 recr 95, PPARg SRC2 recr 110 (no result: SRC3 TRFRET art, SRC1 TRFRET art)
Clc1cccc(Cl)c1Cn1ccc(C2CC2)n1	none
COc1ccc(-c2c(=O)n(OCc3ccccc3[N+](=O)[O-])c3ccccc3[n+]2[O-])c(OC)c1	none
O=C(Nc1nc(-c2ccccc2)nc2ccccc12)c1ccc(F)cc1	SRC3 TRFRET art 2774, PPARg SRC3 recr 34
Cc1cccc(C)c1NC(=S)Nc1c(C)n(C)n(-c2ccccc2)c1=O	PPARg SRC1 recr 26
CCCCC(CC)Cn1c2nc3ccccc3nc2c2c(=N)oc(C)nc21 (stereo unspecified)	SRC2 TRFRET art 2312, PPARg SRC2 recr 48 (no result: SRC3 TRFRET art, SRC1 TRFRET art)
c1csc(Cc2nn3c(-c4n[nH]c5c4CCC5)nnc3s2)c1	PPARg SRC1 recr 19.5 (no result: SRC3 TRFRET art, SRC1 TRFRET art)
c1ccc(-c2oc3ncnc(NCCCN4CCOCC4)c3c2-c2ccccc2)cc1	PPARg SRC1 recr 24.3 (no result: SRC3 TRFRET art, SRC1 TRFRET art)
O=C(O)c1cnn(-c2ccccc2)c1-n1cccc1	none (no result: SRC3 TRFRET art, SRC1 TRFRET art)
COc1ccc(C2CC(C)(c3ccc(OC)cc3OC)Nc3ccccc3N2)c(OC)c1 (stereo unspecified)	none
CCCCOC(=O)CSc1nc(N)c(C#N)c(-c2ccc(OCC)cc2)c1C#N	PPARg SRC1 recr 56 (no result: SRC3 TRFRET art, SRC1 TRFRET art)
CCOC(=O)COc1ccc(/C=C2\NC(=S)N(CC)C2=O)cc1	SRC2 TRFRET art 3635, PPARg SRC2 recr 94
O=C1c2ccccc2C(=O)c2c1ccc1c(=O)n(-c3ccccc3)[nH]c21	none
CCN(CC)c1ccc(NC(=O)c2ccccc2F)cc1S(=O)(=O)Nc1ccccc1OC	SRC3 TRFRET art 2056
C/C(=N\Nc1nc2ccccc2[nH]1)c1ccc(N2CCOCC2)cc1	none
CN(C)CCCN(C(=O)c1ccc(N2C(=O)CCC2=O)cc1)c1nc2c(F)cccc2s1	PPARg SRC1 recr 22
Cc1cccc(NC(=O)c2cc(-c3ccc(C)s3)nc3ccccc23)n1	SRC3 TRFRET art 2191, SRC2 TRFRET art 2007
CCOC(=O)c1sc2nc3c(SCC(=O)O)cc(C(=O)c4ccccc4O)cn3c(=O)c2c1C	none
COC(=O)c1ccc(OC(=O)CCN2c3ccccc3Sc3ccccc32)cc1	SRC3 TRFRET art 2754, SRC2 TRFRET art 2002
COc1ccc(CC(=O)OCC(=O)Nc2ccc(Br)cc2)cc1	none
CCCNC(=S)N1CCC(C(=O)c2ccc3c(c2)OCCO3)CC1	none
CSc1ccccc1NC(=O)c1cc(-c2cccnc2)nc2ccc(Br)cc12	SRC3 TRFRET art 2157
CCOC(=O)c1sc2nc(C)n(N)c(=O)c2c1C	none
COC(=O)c1ccc(COC(=O)c2ccc(S(=O)(=O)N3CCC(C)CC3)cc2)o1	PPARg SRC1 recr 21 (no result: SRC3 TRFRET art, SRC1 TRFRET art)
O=C(Cn1cnc2ccccc21)N/N=C/C(Br)=C/c1ccccc1	none
CC(C)CCNC(=O)NC(=O)COC(=O)/C=C/c1cnc2ccccc2n1	SRC2 TRFRET art 2705, PPARg SRC2 recr 64 (no result: SRC3 TRFRET art, SRC1 TRFRET art)
N#Cc1cccc(NC(=O)CSc2ccc3c4c(cccc24)C(=O)c2ccccc2-3)c1	none (no result: SRC3 TRFRET art, SRC1 TRFRET art)
Cc1nnc(NC(=O)c2sc3ccccc3c2Cl)s1	none (no result: SRC3 TRFRET art, SRC1 TRFRET art)
C=CCN1C=CC(=C/C=C(/C#N)C(=O)OCC)C=C1	PPARg SRC1 recr 26 (no result: SRC3 TRFRET art, SRC1 TRFRET art)
CCn1cc(SCC(=O)N2CCOCC2)c2ccccc21	none (no result: SRC3 TRFRET art, SRC1 TRFRET art)
COc1ccc(OC)c(NC(=O)CSc2nnc(N)s2)c1	PPARg SRC2 recr 23 (no result: SRC3 TRFRET art, SRC1 TRFRET art)
O=C(Cc1ccccc1[N+](=O)[O-])NCc1ccc2c(c1)OCO2	SRC1 TRFRET art 2325
CCCCOc1ccc(C(=O)N/C(=C/C=C/c2ccccc2)C(=O)O)cc1	PPARg SRC3 recr 29.7
COc1ccc(-c2ccc(C#N)c(SCC(=O)Nc3sc4c(c3C#N)CCC4)n2)cc1OC	none (no result: SRC3 TRFRET art, SRC1 TRFRET art)
COc1ccc(CNC(=O)COC(=O)c2ccccn2)cc1	none

High-throughput results as filed in PubChem.
